Experimental data taken from PubChem BioAssay (Tox21).
Records with an inconclusive call do not appear. Values without a mark were called inactive. Calls come from the whole dose curve; as a rule, active = well fitted cell-killing curve with a large enough effect in the repeat runs; inconclusive = weak or mixed curves; inactive = flat fitted curve, though single readings scatter.

Test: qHTS RealTime-Glo MT Cell Viability Assay in HepG2 cells - 24 hour (AID 1224867); note: nearly all actives have a fitted effect of over 50% in size
Settings: RealTime-Glo luminescence; series mostly up to 76.8 µM; activity change, negative = cytotoxicity: at the top concentration
Source text: U.S. Tox21 Program National Center for Advancing Translational Sciences [NCATS] NIH Chemical Genomics Center [NCGC] U.S. Environmental Protection Agency [EPA] National Institutes of Environmental Health Sciences [NIEHS] National Toxicology Program [NTP] U.S. Food and Drug Administration [FDA] Tox21 Assay Overview: Measure of cell viability is critical in the cell-base assay. Analysis of cell viability is necessary for the characterization of cell responses to cytotoxic drugs and environmental stress. A RealTime-Glo MT Cell Viability Assay to monitor cell viability in real time of continues cell culture during 40 hours of compound treatment was used to screen Tox21 10K library compounds in HepG2 cells. The RealTime-Glo MT Cell Viability Assay is a nonlytic, homogeneous, bioluminescent method to measure cell viability in real time using a simple, plate-based method. The assay involves adding NanoLuc luciferase and a cell-permeant prosubstrate to cells in culture. Viable cells reduce the proprietary prosubstrate to generate a substrate for NanoLuc luciferase. This substrate diffuses from cells into the surrounding culture medium, where it is rapidly used by the NanoLuc Enzyme to produce a luminescent signal. The signal correlates with the number of viable cells, making the assay well suited for cytotoxicity studies.
Tox21 Assay Protocol Summary: The mixture of HepG2 cell suspension and reagents were dispensed at 600cells/6 ul/well in 1536-well tissue culture treated black solid bottom plates using a Multidrop dispenser. After the assay plates were incubated at a 37 C/5% CO2 incubator for 5 hours, 23 nL of compounds dissolved in DMSO, positive and negative controls was transferred to the assay plate by a pintool work station. The plates were incubated at 37 C for 40 hours. The luminescence intensity were measured at 0h, 8h, 16h, 24h, 32h and 40h time points using ViewLux plate reader during compound treatment.
% is set by controls: 0 for no effect and ±100 for the full control effect.

Compound	activity change, negative = cytotoxicity
CN1[C@@H]2CC[C@H]1CC(NC(=O)n1c(=O)[nH]c3ccccc31)C2 (stereo not given in full)	2.01% [at 35.3 µM]
CCn1c(=O)c2c(nc(/C=C/c3ccc(OC)c(OC)c3)n2C)n(CC)c1=O	-24.9% [at 35.3 µM]
CC1(C)OC(=O)Nc2ccc(Br)cc21	1.5% [at 35.3 µM]
CC(C)c1ccc2oc3nc(N)c(C(=O)O)cc3c(=O)c2c1	3.86% [at 35.3 µM]
CSc1ccc(C=O)cc1	0.436%
CCCOCC(C)OCC(C)O (stereo not given)	3%
Nc1ccc2cc(S(=O)(=O)O)ccc2c1	2.27%
CC(=O)CCc1ccc(O)cc1	-0.253%
CCOC(=O)Nc1ccc2c(c1)N(C(=O)CCN1CCOCC1)c1ccccc1S2	-8.03% [at 35.3 µM]
CC(C)CCCC(C)NCCC(C)C (stereo not given)	0.274% [at 35.3 µM]
C/C=C1\C(=O)C[C@H]2[C@@H]3CCC4=CC(=O)CC[C@]4(C)[C@H]3CC[C@]12C	-10.9% [at 35.3 µM]
C[C@H]1O[C@@H](n2cc(F)c(=O)[nH]c2=O)[C@H](O)[C@@H]1O	-0.85% [at 35.3 µM]
CC1=CCC2C(C1)C2(C)C (stereo not given)	-0.297%
COCCOC(=O)CC#N	1.8%
O=[N+]([O-])c1ccc(CCO)cc1	-0.241%
CC(C)=CCC/C(C)=C/C(=O)O	4.29%
NC(N)=NS(=O)(=O)c1ccc(N)cc1	-0.201% [at 35.3 µM]
CCCOc1ccccc1-c1nc2n[nH]nc2c(=O)[nH]1	0.604% [at 35.3 µM]
CC(C)(O)c1ccccc1	-1.4%
Cc1c(F)cc2c(=O)c(C(=O)O)cn3c2c1CCC3C (stereo not given)	0.491% [at 35.3 µM]

Compound	activity change, negative = cytotoxicity
NC(=O)Nc1nc2ccccc2[nH]1	0.605%
COc1nc(C)nc(N)n1	0.58%
C=C(C)[C@H]1CC=C(C)CC1	-0.581%
COc1ccc(NC(C)=O)cc1	0.382%
C1C2OC2C2C1C1CC2C2OC12 (stereo not given)	-0.464%
COc1ccc(N=[N+]([O-])c2ccc(OC)cc2)cc1	-5.65%
CCCCC1CCCCC(=O)O1 (stereo not given)	-0.33%
CCO[Si](C)(OCC)OCC	3.37%
Cc1ccccc1C(=O)O	1.02%
O=C1OC(=O)c2cc([N+](=O)[O-])ccc21	0.252%
CCCC=O	0.401%
NC(=O)CCCCC1CCSS1 (stereo not given)	2.3% [at 35.3 µM]
C#CC(O)CCCCC (stereo not given)	4.49%
O=C(O)C(O)[C@H](O)[C@@H](O)[C@H](O)[C@H](O)CO (stereo not given in full)	0.827%
C#CC(O)C(CC)CCCC (stereo not given)	-1.64%
CCCC(=O)O[C@]1(C(=O)CCl)[C@@H](C)C[C@H]2[C@@H]3CCC4=CC(=O)C=C[C@]4(C)[C@@]3(F)C(=O)C[C@@]21C	-20.5% [at 35.3 µM]
FC(F)(F)C(F)(F)C(F)(F)C(F)(F)C(F)(F)C(F)(F)C(F)(F)C(F)(F)C(F)(F)C(F)(F)F	-0.167% [at 6.97 µM]
NS(=O)(=O)c1cc2c(cc1C(F)(F)F)NC(Cc1ccccc1)NS2(=O)=O (stereo not given)	3.2% [at 35.3 µM]
CCC(=O)Nc1cccc(N)c1	1.08%
COc1ccc(COC=O)cc1	0.527%
